From PubChem BioAssay (Tox21)
Records with an inconclusive call do not appear. Active and inactive are the calls of the source. Unless noted, calls follow the shape of the dose curve; as a rule, active = well fitted curve in the direction sought with a large enough effect in the repeat runs; inconclusive = weak or mixed curves; inactive = no such curve, though single readings can be large; an effect the other way counts as inactive or inconclusive.

Experiments:
[1] = Human pregnane X receptor (PXR) small molecule agonists, qHTS cell viability counter screen (AID 1346977); also: nearly all actives have a fitted effect of over 50% in size; also: potency is read from the fitted curve at half-maximal effect
Method in brief: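 PXR-Luc HepG2, 2,000 cells/well, 5% charcoal-stripped FBS; 5hr settle; cpd 24hr, 37C/5% CO2; CellTiter-Fluor at 23hr, read 1hr later (fluorescence).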

[2] = Caspase-3/7 induction in HepG2 cells by small molecules, qHTS assay (AID 1346978); also: nearly all actives have a fitted effect of over 15% in size
Method in brief: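 Wild-type HepG2 cells, 2,000/well, settled 5 hr at 37 C and 5% CO2, then compound-treated for 17 hr; caspase-3/7 activity read by luminescent Caspase-Glo 3/7 after 30 min at room temperature.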

[3] = Caspase-3/7 induction in CHO-K1 cells by small molecules, qHTS cell viability counter screen (AID 1346979); also: nearly all actives have a fitted effect of over 35% in size; also: potency is read from the fitted curve at half-maximal effect
Method in brief: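 Cells (CHO-K1, wild type) are plated at 1,500 per well and incubated 5hr. Test compounds in DMSO are then pinned in, followed by 16hr at 37C and 5% CO2. Viability is read by CellTiter-Fluor fluorescence after 1hr.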

[4] = Caspase-3/7 induction in CHO-K1 cells by small molecules, qHTS assay (AID 1346980); also: nearly all actives have a fitted effect of over 15% in size
Method in brief: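 Wild-type CHO-K1 cells exposed to compounds for 17hr at 37 C, 5% CO2. Caspase-3/7 activity then measured by Caspase-Glo 3/7 luminescence after 30min at room temperature.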

[5] = Caspase-3/7 induction in HepG2 cells by small molecules, qHTS cell viability counter screen (AID 1346981); also: nearly all actives have a fitted effect of over 30% in size; also: potency is read from the fitted curve at half-maximal effect
Method in brief: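 Viability determined by CellTiter-Fluor fluorescence in HepG2 wells also used for the luminescent Caspase-Glo 3/7 read. Compounds were present for 16 hr at 37 C, 5% CO2 before reagent addition.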

[6] = molecular target: Nuclear receptor subfamily 1 group I member 2 (Homo sapiens) (UniProt O75469); assay: Human pregnane X receptor (PXR) small molecule agonists, qHTS assay (AID 1346982); also: nearly all actives have a fitted effect of over 35% in size; also: potency is read from the fitted curve at half-maximal effect
Method in brief: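 Compound-induced hPXR transactivation of a CYP3A4 luciferase reporter was scored in HepG2 PXR-Luc cells over 24 hr at 37 C, 5% CO2, by luminescence.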

[7] = molecular target: Cytochrome P450 2D6 (Homo sapiens) (UniProt P10635); assay: Cytochrome P450 Family 2 Subfamily D Member 6 (CYP2D6) small molecule antagonists: luciferase reporter qHTS assay (AID 1671196); also: nearly all actives have a fitted effect of over 50% in size; also: potency is read from the fitted curve at half-maximal effect
Method in brief: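 Each well received CYP2D6 with its proluciferin substrate and chemical, sat 10 min, then got NADPH regeneration solution for 1 h at room temperature. Luminescence in RLU served as the activity measure.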

[8] = molecular target: Cytochrome P450 2C19 (Homo sapiens) (UniProt P33261); assay: Cytochrome P450 Family 2 Subfamily C Member 19 (CYP2C19) small molecule antagonists: luciferase reporter qHTS assay (AID 1671197); also: nearly all actives have a fitted effect of over 65% in size; also: potency is read from the fitted curve at half-maximal effect
Method in brief: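 CYP2C19 P450-Glo, 1536-well qHTS. Cpd + enzyme/proluciferin substrate 10 min RT; + NADPH regen, 37C 1 h; stop with luciferin detection reagent, 20 min RT, luminescence (RLU). Pos ctrl ketoconazole.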

[9] = molecular target: Cytochrome P450 2C9 (Homo sapiens) (UniProt P11712); assay: Cytochrome P450 Family 2 Subfamily C Member 9 (CYP2C9) small molecule antagonists: luciferase reporter qHTS assay (AID 1671198); also: nearly all actives have a fitted effect of over 50% in size; also: potency is read from the fitted curve at half-maximal effect
Method in brief: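 P450-Glo proluciferin substrate with CYP2C9 enzyme; 10 min RT preincubation, then NADPH regeneration 1 h at 37C; luciferin detection reagent 20 min RT, luminescence in relative luminescence units.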

[10] = molecular target: Cytochrome P450 3A4 (Homo sapiens) (UniProt P08684); assay: Cytochrome P450 Family 3 Subfamily A Member 4 (CYP3A4) small molecule antagonists: luciferase reporter qHTS assay (AID 1671201); also: nearly all actives have a fitted effect of over 50% in size; also: potency is read from the fitted curve at half-maximal effect
Method in brief: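 Compounds in DMSO were pin-transferred onto CYP3A4 enzyme-substrate mix and held 10 min at room temperature. NADPH regenerating solution started the reaction for 1 h; luciferin detection reagent stopped it, and luminescence was read after 20 min.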

[11] = molecular target: Thyrotropin-releasing hormone receptor (Homo sapiens) (UniProt P34981); assay: qHTS assay to identify small molecule agonists of the thyrotropin-releasing hormone receptor (TRHR) signaling pathway (AID 1346891; calls by dose curve; also: series mostly up to about 58 µM)
Method in brief: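 Intracellular calcium rise, read as fluorescence every second for 3 min, served as the agonist signal in dye-loaded HEK293 cells expressing TRHR; each compound ran at 15 concentrations in triplicate.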

[12] = molecular target: Cytochrome P450 1A2 (Homo sapiens) (UniProt P05177); assay: Cytochrome P450 Family 1 Subfamily A Member 2 (CYP1A2) small molecule antagonists: luciferase reporter qHTS assay (AID 1671199); also: nearly all actives have a fitted effect of over 50% in size; also: potency is read from the fitted curve at half-maximal effect
Method in brief: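 Enzymatic CYP1A2 assay, human, luminescent: 10 min compound–enzyme–substrate preincubation, 1 h NADPH-dependent turnover, 20 min detection step, room temperature throughout. Reduced light indicates lower CYP1A2 activity.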

[13] = molecular target: Voltage-gated inwardly rectifying potassium channel KCNH2 (Homo sapiens) (UniProt Q12809); assay: Human Ether-a-go-go-Related Gene (hERG) channel small molecule antagonists: fluorescence cell-based qHTS assay (AID 1671200); also: nearly all actives have a fitted effect of over 50% in size; also: potency is read from the fitted curve at half-maximal effect
Method in brief: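 Channel function was assessed by thallium flux. Cells seeded the previous day and kept at 37 C took up FluxOR II dye over 1 h in the dark at room temperature, then sat another 10 min before stimulation.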

[14] = molecular target: Nuclear receptor subfamily 1 group I member 2 (Rattus norvegicus) (UniProt Q9R1A7); assay: Rat pregnane X receptor (rPXR) activation by small molecules, qHTS assay (AID 1346983); conditions: rPXR luciferase reporter cells, One-Glo luminescence, 24 h; max activation: active compounds read high; also: nearly all actives have a fitted effect of over 20% in size
Method in brief: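 Cell-based rPXR activation assay: rPXR cells, 2,000 per well, rested 5hr at 37 C, then exposed to compounds in DMSO for 24 hr at 37 C. Luciferase activity read by One-Glo luminescence after 30 min at room temperature.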

[15] = molecular target: Nuclear receptor subfamily 1 group I member 2 (Homo sapiens) (UniProt O75469); assay: CYP3A4 induction through human pregnane X receptor (PXR) by small molecules, qHTS assay (AID 1346984); also: nearly all actives have a fitted effect of over 40% in size
Method in brief: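 Readings come from a luciferase reporter: DPX-2 cells, which are HepG2 cotransfected with PXR and a CYP3A4-promoter construct, were exposed to test compounds for 24 h at 37C before One-Glo detection.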

[16] = molecular target: Nuclear receptor subfamily 1 group I member 2 (Homo sapiens) (UniProt O75469); assay: Human pregnane X receptor (PXR) activation by small molecules, qHTS assay (AID 1346985); also: nearly all actives have a fitted effect of over 40% in size
Method in brief: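 DPX-2 cells (HepG2 co-transfected with a PXR response element and a CYP3A4-promoter luciferase construct) were seeded at 2,000 per well, rested 5 hr at 37C, then exposed to DMSO-dissolved compounds for 24 hr. Activation was read as luciferase luminescence.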
% is scaled to controls: 0 for no effect and ±100 for the full control effect.

Sequence of Thyrotropin-releasing hormone receptor (Homo sapiens) (P34981 whole entry, looked up): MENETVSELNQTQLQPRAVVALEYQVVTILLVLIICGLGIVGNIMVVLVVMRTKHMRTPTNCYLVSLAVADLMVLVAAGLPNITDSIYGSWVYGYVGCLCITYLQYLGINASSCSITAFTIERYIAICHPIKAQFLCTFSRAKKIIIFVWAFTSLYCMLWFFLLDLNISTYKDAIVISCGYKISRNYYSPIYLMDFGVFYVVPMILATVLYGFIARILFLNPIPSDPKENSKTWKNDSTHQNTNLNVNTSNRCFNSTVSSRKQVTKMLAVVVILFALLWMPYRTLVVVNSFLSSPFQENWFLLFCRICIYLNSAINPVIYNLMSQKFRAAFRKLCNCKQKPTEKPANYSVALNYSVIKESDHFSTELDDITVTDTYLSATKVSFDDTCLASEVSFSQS
Sequence of Cytochrome P450 2C19 (Homo sapiens) (P33261 whole entry, looked up): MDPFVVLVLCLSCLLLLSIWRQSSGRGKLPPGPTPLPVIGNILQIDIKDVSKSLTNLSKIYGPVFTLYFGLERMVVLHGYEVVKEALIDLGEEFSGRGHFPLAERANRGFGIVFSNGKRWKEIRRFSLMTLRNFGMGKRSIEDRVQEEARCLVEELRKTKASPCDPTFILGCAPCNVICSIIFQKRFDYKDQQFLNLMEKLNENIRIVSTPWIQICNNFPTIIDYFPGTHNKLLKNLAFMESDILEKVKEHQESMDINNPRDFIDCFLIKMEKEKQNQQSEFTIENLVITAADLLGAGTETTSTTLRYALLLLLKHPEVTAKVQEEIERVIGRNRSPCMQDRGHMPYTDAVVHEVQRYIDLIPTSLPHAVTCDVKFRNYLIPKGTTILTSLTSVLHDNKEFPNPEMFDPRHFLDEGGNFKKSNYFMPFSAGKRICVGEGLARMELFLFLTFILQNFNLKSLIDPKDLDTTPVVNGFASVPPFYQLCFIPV
Sequence of Nuclear receptor subfamily 1 group I member 2 (Homo sapiens) (O75469 whole entry, looked up): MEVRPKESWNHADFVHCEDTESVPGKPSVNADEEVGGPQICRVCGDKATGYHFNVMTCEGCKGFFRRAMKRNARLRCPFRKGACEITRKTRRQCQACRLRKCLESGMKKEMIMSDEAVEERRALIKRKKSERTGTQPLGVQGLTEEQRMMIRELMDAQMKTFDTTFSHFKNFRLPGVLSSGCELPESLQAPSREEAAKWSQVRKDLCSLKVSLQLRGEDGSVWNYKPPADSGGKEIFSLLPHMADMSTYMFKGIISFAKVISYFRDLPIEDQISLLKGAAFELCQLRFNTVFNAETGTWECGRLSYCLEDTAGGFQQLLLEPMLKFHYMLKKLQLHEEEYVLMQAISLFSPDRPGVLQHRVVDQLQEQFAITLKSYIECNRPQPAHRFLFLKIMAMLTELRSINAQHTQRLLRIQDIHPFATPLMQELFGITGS
Sequence of Voltage-gated inwardly rectifying potassium channel KCNH2 (Homo sapiens) (Q12809 whole entry, looked up): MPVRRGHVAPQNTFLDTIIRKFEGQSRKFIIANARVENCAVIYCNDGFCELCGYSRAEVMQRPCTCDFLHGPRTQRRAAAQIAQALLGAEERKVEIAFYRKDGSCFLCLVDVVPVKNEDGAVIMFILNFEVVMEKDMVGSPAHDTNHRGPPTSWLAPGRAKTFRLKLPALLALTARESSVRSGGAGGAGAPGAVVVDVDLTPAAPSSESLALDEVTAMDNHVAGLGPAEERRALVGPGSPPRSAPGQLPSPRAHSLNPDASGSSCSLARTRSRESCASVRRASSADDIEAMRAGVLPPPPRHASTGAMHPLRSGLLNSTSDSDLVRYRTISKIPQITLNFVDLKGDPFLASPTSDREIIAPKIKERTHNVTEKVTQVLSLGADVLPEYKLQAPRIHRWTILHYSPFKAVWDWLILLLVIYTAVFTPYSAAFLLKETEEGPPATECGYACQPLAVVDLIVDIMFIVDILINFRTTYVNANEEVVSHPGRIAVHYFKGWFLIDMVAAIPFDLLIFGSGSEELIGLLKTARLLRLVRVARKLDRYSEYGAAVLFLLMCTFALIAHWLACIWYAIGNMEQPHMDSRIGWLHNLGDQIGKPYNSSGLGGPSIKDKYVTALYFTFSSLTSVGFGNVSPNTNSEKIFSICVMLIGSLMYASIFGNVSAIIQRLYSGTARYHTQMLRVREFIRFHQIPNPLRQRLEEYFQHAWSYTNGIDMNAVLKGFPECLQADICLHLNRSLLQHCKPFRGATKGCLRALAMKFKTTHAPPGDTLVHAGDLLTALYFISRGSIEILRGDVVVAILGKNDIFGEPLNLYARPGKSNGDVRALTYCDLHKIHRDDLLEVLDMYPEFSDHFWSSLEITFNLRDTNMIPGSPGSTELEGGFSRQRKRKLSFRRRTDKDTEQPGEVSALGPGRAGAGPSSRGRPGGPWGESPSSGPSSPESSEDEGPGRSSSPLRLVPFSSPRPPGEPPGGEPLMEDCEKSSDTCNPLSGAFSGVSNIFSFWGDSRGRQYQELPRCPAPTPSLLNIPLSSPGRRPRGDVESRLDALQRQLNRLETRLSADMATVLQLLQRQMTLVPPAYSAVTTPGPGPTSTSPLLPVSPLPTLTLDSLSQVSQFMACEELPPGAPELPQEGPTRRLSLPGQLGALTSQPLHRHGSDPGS
Sequence of Cytochrome P450 1A2 (Homo sapiens) (P05177 whole entry, looked up): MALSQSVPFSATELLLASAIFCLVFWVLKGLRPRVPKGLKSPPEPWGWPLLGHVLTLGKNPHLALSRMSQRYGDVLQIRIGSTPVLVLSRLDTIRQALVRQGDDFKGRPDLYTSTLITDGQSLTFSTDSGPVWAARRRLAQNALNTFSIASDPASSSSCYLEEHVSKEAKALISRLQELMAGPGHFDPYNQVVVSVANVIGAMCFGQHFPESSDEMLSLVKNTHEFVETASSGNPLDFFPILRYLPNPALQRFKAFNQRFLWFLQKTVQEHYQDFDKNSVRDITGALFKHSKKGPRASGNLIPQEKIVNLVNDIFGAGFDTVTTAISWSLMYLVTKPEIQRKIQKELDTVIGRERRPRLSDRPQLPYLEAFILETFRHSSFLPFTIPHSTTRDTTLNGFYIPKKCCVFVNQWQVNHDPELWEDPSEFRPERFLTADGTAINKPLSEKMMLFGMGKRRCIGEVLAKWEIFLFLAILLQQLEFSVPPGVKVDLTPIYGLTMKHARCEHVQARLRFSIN
Sequence of Cytochrome P450 3A4 (Homo sapiens) (P08684 whole entry, looked up): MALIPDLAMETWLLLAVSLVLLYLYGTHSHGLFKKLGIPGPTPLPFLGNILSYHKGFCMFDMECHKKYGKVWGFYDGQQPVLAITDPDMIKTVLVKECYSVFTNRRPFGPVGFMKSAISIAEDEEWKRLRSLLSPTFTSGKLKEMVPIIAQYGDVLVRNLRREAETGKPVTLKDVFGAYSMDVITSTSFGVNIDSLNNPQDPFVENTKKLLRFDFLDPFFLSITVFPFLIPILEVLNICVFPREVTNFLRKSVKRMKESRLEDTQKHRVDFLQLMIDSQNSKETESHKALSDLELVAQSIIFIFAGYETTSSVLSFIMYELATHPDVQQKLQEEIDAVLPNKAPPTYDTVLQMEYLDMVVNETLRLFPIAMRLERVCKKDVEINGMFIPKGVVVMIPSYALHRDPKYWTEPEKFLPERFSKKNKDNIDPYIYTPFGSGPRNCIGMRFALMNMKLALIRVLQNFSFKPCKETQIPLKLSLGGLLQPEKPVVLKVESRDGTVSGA
Sequence of Cytochrome P450 2D6 (Homo sapiens) (P10635 whole entry, looked up): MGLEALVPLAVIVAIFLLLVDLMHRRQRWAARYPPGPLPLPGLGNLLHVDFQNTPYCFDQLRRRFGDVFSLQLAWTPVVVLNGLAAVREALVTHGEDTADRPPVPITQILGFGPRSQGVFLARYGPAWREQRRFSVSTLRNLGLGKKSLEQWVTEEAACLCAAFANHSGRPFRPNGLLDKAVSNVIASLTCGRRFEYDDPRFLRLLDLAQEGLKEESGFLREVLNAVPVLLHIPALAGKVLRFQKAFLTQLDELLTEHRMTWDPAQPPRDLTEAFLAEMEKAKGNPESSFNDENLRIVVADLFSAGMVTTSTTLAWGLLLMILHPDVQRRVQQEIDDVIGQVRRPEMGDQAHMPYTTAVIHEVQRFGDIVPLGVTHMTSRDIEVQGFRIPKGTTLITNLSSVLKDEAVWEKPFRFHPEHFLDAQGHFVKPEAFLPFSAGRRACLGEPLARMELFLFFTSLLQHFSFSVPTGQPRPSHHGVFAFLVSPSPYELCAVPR
Sequence of Cytochrome P450 2C9 (Homo sapiens) (P11712 whole entry, looked up): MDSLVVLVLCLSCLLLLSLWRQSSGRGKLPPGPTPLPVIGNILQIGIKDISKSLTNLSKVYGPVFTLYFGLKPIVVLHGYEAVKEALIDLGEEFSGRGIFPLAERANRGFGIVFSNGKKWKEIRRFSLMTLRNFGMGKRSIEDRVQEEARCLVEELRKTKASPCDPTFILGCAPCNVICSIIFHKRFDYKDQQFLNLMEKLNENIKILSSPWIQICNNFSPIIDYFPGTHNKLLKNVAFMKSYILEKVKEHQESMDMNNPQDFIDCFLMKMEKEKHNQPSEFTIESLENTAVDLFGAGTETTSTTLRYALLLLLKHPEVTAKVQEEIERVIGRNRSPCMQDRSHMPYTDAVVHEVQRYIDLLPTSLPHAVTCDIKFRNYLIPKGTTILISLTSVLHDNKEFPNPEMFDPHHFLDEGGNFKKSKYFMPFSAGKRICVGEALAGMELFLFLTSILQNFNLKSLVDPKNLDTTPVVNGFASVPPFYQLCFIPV
Sequence of Nuclear receptor subfamily 1 group I member 2 (Rattus norvegicus) (Q9R1A7 whole entry, looked up): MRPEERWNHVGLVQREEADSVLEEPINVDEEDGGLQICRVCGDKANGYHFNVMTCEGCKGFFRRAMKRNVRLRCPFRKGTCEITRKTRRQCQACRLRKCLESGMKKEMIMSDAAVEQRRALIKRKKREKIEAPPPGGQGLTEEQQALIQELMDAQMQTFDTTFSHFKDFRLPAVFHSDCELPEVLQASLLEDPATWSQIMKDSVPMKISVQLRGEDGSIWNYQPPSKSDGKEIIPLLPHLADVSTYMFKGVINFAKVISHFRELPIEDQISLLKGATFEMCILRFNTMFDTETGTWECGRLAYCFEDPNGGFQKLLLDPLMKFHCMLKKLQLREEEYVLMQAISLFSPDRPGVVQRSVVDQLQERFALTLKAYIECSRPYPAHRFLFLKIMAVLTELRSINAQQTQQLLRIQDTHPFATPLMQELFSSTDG

CCCCCCCCCOC(C)=O
inactive: Potency [1] | Potency [2] | Potency [3] | outcome [4] | Potency [5] | Potency [6] | Potency [7] | Potency [8] | Potency [9] | Potency [10]

CCC(C)(C)C1CCC(O)CC1 (stereo not drawn)
inactive: Potency [1] | Potency [2] | Potency [3] | outcome [4] | Potency [5] | Potency [6] | Potency [7] | Potency [8] | Potency [9] | Potency [10]

C/C=C/C=C/CCCCCCCO
inactive: Potency [11] | Potency [2] | outcome [4] | Potency [5]
active: Potency [6] 61.1 µM | Potency [8] 25.2 µM | Potency [9] 7.1 µM | Potency [10] 15.9 µM

COC(=O)c1cc(S(N)(=O)=O)ccc1OC
inactive: Potency [1] | Potency [2] | Potency [3] | outcome [4] | Potency [5] | Potency [6] | Potency [7] | Potency [8] | Potency [9] | Potency [12]

CC[C@@H]([C@H](C)O)n1ncn(-c2ccc(N3CCN(c4ccc(OC[C@@H]5CO[C@@](Cn6cncn6)(c6ccc(F)cc6F)C5)cc4)CC3)cc2)c1=O
inactive: Potency [11] | outcome [4] | Potency [12]
active: Potency [3] 7.5 µM | Potency [6] 10.6 µM

CCCCCCCC/C=C\CCCCCCCC(=O)OC
inactive: Potency [1] | Potency [2] | Potency [3] | outcome [4] | Potency [5] | Potency [6] | Potency [7] | Potency [8] | Potency [9] | Potency [13] | Potency [10]
active: Potency [12] 31.8 µM

CCC(C(=O)OCCN(CC)CC)c1ccccc1 (stereo not drawn)
active: Potency [7] 3.09 µM | Potency [12] 11.5 µM
inactive: Potency [1] | Potency [2] | Potency [3] | outcome [4] | Potency [5] | Potency [6] | Potency [8] | Potency [9] | Potency [13] | Potency [10]

C(=C\c1ccccc1)/CN1CCN(C(c2ccccc2)c2ccccc2)CC1
inactive: Potency [11] | Potency [2] | outcome [4] | Potency [5] | max activation [14] 1.1%

C=CC(C)(C)CC(=O)OC
inactive: Potency [11] | Potency [2] | outcome [4] | Potency [13]
active: Potency [6] 68.8 µM | Potency [7] 63.5 µM | Potency [8] 35.7 µM | Potency [9] 35.7 µM | Potency [12] 20.1 µM | Potency [10] 63.5 µM

CCOC(=O)N1CCC(n2c(=O)[nH]c3cc(Cl)ccc32)CC1
active: Potency [8] 9.77 µM | Potency [9] 9.77 µM
inactive: Potency [11] | Potency [2] | outcome [4] | Potency [6] | Potency [7] | Potency [13] | Potency [10]

CCN(CC)CCNC(=O)c1ccc(NC(C)=O)cc1
active: Potency [7] 17.4 µM
inactive: Potency [1] | Potency [2] | Potency [3] | outcome [4] | Potency [5] | Potency [6] | max activation [14] -1.35% | Potency [15] | Potency [16] | Potency [9] | Potency [12] | Potency [10]

O=C1NCCN1
active: Potency [7] 21.5 µM | Potency [8] 34.1 µM
inactive: Potency [1] | Potency [2] | Potency [3] | outcome [4] | Potency [5] | Potency [6] | Potency [9] | Potency [13] | Potency [10]

N#C/C(=C1/SC[C@@H](c2ccc(Cl)cc2Cl)S1)n1ccnc1
active: Potency [7] 0.219 µM | Potency [8] 0.389 µM | Potency [9] 0.389 µM | Potency [12] 0.288 µM | Potency [13] 3.01 µM
inactive: Potency [11] | Potency [2] | outcome [4] | Potency [5] | Potency [6]

O=C(CCC1CCN(Cc2ccccc2)CC1)c1ccc2c(c1)NCCCC2
active: Potency [7] 8.71 µM | Potency [13] 4.77 µM
inactive: Potency [11] | Potency [2] | outcome [4] | Potency [5] | Potency [8] | Potency [9] | Potency [12] | Potency [10]

Cc1cc(S(=O)(=O)O)ccc1N=Nc1c(O)ccc2ccccc12
active: Potency [1] 24.3 µM | Potency [3] 27.3 µM | Potency [5] 30.6 µM | Potency [7] 39.9 µM | Potency [8] 20 µM | Potency [9] 31.7 µM | Potency [12] 25.2 µM | Potency [10] 39.9 µM
inactive: Potency [2] | outcome [4] | Potency [6] | Potency [13]

C/C=C(\C)C(=O)OCCC(C)CCC=C(C)C (stereo not drawn)
inactive: Potency [1] | Potency [2] | Potency [3] | outcome [4] | Potency [5] | Potency [6] | Potency [7] | Potency [13]
active: Potency [8] 20 µM | Potency [9] 39.9 µM | Potency [10] 20 µM

O=C(O)c1cccnc1C(=O)O
inactive: Potency [1] | Potency [2] | Potency [3] | outcome [4] | Potency [5] | Potency [6] | Potency [7] | Potency [8] | Potency [9] | Potency [12] | Potency [13] | Potency [10]

OCCSc1ccccc1
active: Potency [12] 39.9 µM
inactive: Potency [1] | Potency [2] | Potency [3] | outcome [4] | Potency [5] | Potency [6] | Potency [7] | Potency [8] | Potency [9] | Potency [13] | Potency [10]

Fc1c(F)c(F)c(Br)c(F)c1F
inactive: Potency [11] | Potency [3] | Potency [5] | Potency [6] | Potency [7] | Potency [8] | Potency [9] | Potency [13] | Potency [10]
